# Rows were chosen to be rich in hits. Some 1.6% of all compounds tested hit in one or more screens of this group.
# KCNQ2 inh: inhibitors of rat KCNQ2 potassium channel. CHO-K1 KCNQ2, FluxOR thallium flux, 20 min; active compounds read low. 310,000 tested, 1.1% active. AID 2156. B-score at 10 µM;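 active means fluorescence ratio B-score at most minus 3 library SDs, with starting brightness B-score within 2 library SDs, cut at about -5.5 in these data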
# KCNQ2 pot: KCNQ2 (rat) channel potentiation. AID 2239. CHO-K1 KCNQ2, FluxOR thallium flux fluorescence; active compounds read high. B-score at 10 µM. 310,000 tested, 0.54% active;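 active means fluorescence ratio B-score at least 3 SD of library B-scores, with initial fluorescence B-score within 3 of them, cut at about 5.3 in these data; same plate scores as AID 2156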;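 further: B-score of peak minus minimum over baseline fluorescence ratio after K+ and Tl+ stimulus; positive B-score means potentiation of KCNQ2 with more thallium influx and brighter signal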
# Kir21 conf inh: confirmation of mouse Kir2.1 potassium channel inhibitors; shares compounds with KCNQ2 pot; Kir2.1-expressing cells, FluxOR thallium flux fluorescence; active compounds read low; Tl flux remaining, % of negative control (active compounds read low), % at 10 µM; 2,300 tested, 41% active; AID 2032;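 active means Primary-screen hit whose thallium flux fell at least 3 control SD below untreated wells in both duplicates, with normal baseline fluorescence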;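 further: 0% = blank wells without stimulus and 100% = stimulated no-compound controls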
# Target sequence (P35561 whole entry, looked up): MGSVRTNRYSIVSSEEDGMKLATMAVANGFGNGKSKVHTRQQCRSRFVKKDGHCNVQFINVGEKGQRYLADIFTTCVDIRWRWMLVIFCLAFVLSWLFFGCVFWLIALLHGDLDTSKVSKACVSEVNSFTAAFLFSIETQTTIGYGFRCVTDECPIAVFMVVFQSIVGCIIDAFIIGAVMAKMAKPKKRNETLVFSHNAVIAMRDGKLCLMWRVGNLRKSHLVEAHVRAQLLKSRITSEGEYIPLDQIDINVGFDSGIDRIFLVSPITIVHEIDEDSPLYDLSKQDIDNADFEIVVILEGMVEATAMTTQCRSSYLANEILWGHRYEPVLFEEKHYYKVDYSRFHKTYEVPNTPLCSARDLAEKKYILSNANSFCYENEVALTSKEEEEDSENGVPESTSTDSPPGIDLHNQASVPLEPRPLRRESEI
# HEK293 Tl flux: alters thallium flux in parental HEK293 cells, Kir2.1 counter-screen; FluxOR thallium flux fluorescence; 0% = unstimulated blank wells; shares compounds with KCNQ2 pot; 2,300 tested, 19% active; AID 2105; FluxOR signal as % of negative control (100 = no effect), % at 10 µM;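 active means dye signal at least 3 control SD above or below untreated wells in both duplicates, raw fluorescence within 3, either direction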;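 further: percent is based on the flux ratio of peak minus minimum fluorescence over baseline F0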
# CHO-K1 Tl ctr: parental CHO-K1 activity in KCNQ2 potentiator counter-screen; activity increase over 3SD of controls, % at 10 µM; 1,200 tested, 43% active; shares compounds with KCNQ2 pot; parental CHO-K1 cells, FluxOR thallium flux fluorescence; zero = vehicle mean+3SD, 100% = vehicle-minus-blank window;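 active means signal rise of at least 3 SD above the untreated control mean, in both duplicate wells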;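 further: counter screen of KCNQ2 potentiator hits so any rise reflects channel-independent effects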
# KCNQ1 sel pot: tests whether KCNQ2 potentiators also act on human KCNQ1. shares compounds with KCNQ2 pot. 1,200 tested, 28% active. CHO KCNQ1 stable, FluxOR thallium flux fluorescence; beyond 3SD, as % of vehicle-control signal. activation over 3SD threshold, % at 10 µM;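 active means fluorescence ratio rise of at least 3 SD of vehicle wells above their mean, in both replicate wells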;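 further: 0% = vehicle mean plus 3 SD and 100% = vehicle minus unstimulated blank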
# KCNQ2 pot confirm: rat KCNQ2 channel potentiator confirmation. CHO-KCNQ2 cells, FluxOR thallium flux fluorescence. 1,200 tested, 68% active. potentiation, less the hit threshold, % at 10 µM. shares compounds with KCNQ2 pot;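 active means fluorescence ratio rising 3 SD or more over the vehicle control mean in both replicates, plus primary screen hit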;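 further: peak minus minimum thallium fluorescence divided by baseline after K/Tl stimulus; 0% = vehicle mean plus 3 SD and 100% = vehicle minus unstimulated blank difference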
# Kir21 spec: tests whether KCNQ2 potentiators also affect mouse Kir2.1 | shares compounds with KCNQ2 pot | HEK293 Kir2.1, FluxOR thallium flux fluorescence | activity over 3SD threshold, % at 10 µM | 1,200 tested, 2% active | AID 2345;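 active means fluorescence ratio rise of at least 3 SD above the vehicle-control mean, seen in both replicates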;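 further: 0% = vehicle mean plus 3 SD and 100% = vehicle minus no-stimulus blank window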
# KCNQ2 W236L pot: potentiates the retigabine-insensitive rat KCNQ2 W236L mutant channel; 940 tested, 10% active; shares compounds with KCNQ2 pot; CHO KCNQ2-W236L, automated patch clamp current; current increase over 3SD of negative controls (%), active compounds read high, % at 25 µM;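 active means current increase at least 3 SD of the untreated controls above them in both duplicate recordings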
# Starred values were filed as active, the others as inactive; i = inactive; x = no result given.
SMILES,KCNQ2 inh,KCNQ2 pot,Kir21 conf inh,HEK293 Tl flux,others
CCN1CCN(C(c2cccs2)C(C)NC(=S)NC2CCCCC2)CC1 (stereo not drawn),i,x,x,x,
O=C(Oc1ccc(C(=S)N2CCOCC2)cc1Br)c1ccccc1F,i,x,x,x,
N#C/C(=N\Nc1ccc(Cl)c(Cl)c1)C(=O)C1CC1,i,6.6*,i,i,CHO-K1 Tl ctr=13*;KCNQ1 sel pot=-11;KCNQ2 pot confirm=-1;Kir21 spec=-34;KCNQ2 W236L pot=i
Cc1ccccc1OCC(=O)Nc1ccc(S(=O)(=O)N2CCCC2)cc1,i,x,x,x,
CCOC(=O)C(NS(=O)(=O)c1ccc(Br)cc1)C(C)C (stereo not drawn),i,0.59,42%*,i,
O=C1NC(c2ccccc2)=C(c2ccc3ccccc3n2)C(c2ccccc2)N1 (stereo not drawn),i,x,x,x,
O=C(COC(=O)CC(c1ccccc1)c1ccccc1)NCc1ccc(Cl)cc1,i,x,x,x,
CC1=C(C(=O)OCCCCCl)C(c2cc3c(cc2Br)OCO3)NC(=O)N1 (stereo not drawn),i,0.34,x,x,
COc1ccc(N2C(=O)C3NN=C(C(=O)OCc4ccccc4)C3C2=O)cc1 (stereo not drawn),i,0.67,x,x,
O=C(Cc1ccccc1)Nc1nc(-c2cccc([N+](=O)[O-])c2)cs1,i,1.4,x,x,
O=C1COc2ccccc2N1Cc1c(F)cccc1Cl,i,0.13,x,x,
COc1ccc(OCC(O)CN2CCNCC2)cc1 (stereo not drawn),i,0.68,x,x,
COc1ccc(CCNCC(O)COc2cccc(Br)c2)cc1 (stereo not drawn),i,0.09,25%*,i,
CCOC(=O)c1ccc(NC(=O)NNC(=O)CCc2ccc(OC)cc2)cc1,i,x,x,x,
O=C(NCc1ccc(F)cc1)c1c2c(nc3ccccc13)CCN(Cc1ccccc1)C2,i,x,x,x,
O=C(c1ccc2c(=O)n3c(nc2c1)CCC3)N1CCCSC1=Nc1ccccc1,i,0.68,x,x,
O=C(C1=C[C@@H](c2ccc(C(F)(F)F)cc2)C[C@@H](OCc2ccc(CO)cc2)O1)N1CCN(Cc2ccc3c(c2)OCO3)CC1,i,x,x,x,
Cc1ccc(C(C)C)c(OCCCN(C)Cc2ccccc2)c1,i,x,x,x,
CCCC[C@@H]1CNC(=O)C(=O)N1CCCc1cc(OC)c(OC)c(OC)c1,i,0.48,x,x,
CC(C)=CCCC(C)NC(=O)NC1CCCCC1 (stereo not drawn),i,6.7*,i,76%*,CHO-K1 Tl ctr=20*;KCNQ1 sel pot=48*;KCNQ2 pot confirm=12*;Kir21 spec=-43;KCNQ2 W236L pot=i
Cc1cc(C)nc(N/N=C/C2=C(O)CC(c3ccc(F)cc3)CC2=O)n1 (stereo not drawn),i,x,x,x,
O=C(OC(C(=O)Nc1cc(Cl)cc(Cl)c1)c1ccccc1)C1=COCCO1 (stereo not drawn),i,x,x,x,
CCC(CC)NC(=O)c1ccccc1Oc1ccccc1,i,x,55%*,i,
CC(=O)N/C(=C/c1ccc(OS(=O)(=O)c2ccc(C)cc2)cc1)C(=O)NCCCO,i,x,x,x,
Cc1ccc(N/C=C/C(=O)c2cccs2)cc1C,i,x,x,x,
SMILES,KCNQ2 inh,KCNQ2 pot,Kir21 conf inh,HEK293 Tl flux,others
O=C(C1CCCN(S(=O)(=O)c2cc(Cl)ccc2Cl)C1)N1CCOCC1 (stereo not drawn),i,1.5,x,x,
Cc1ccc2c(c1)c1c3n2CCN(C(=O)CN2CCN(C)CC2)C3CCC1 (stereo not drawn),i,x,x,x,
Nc1c(-c2ccccc2)sc2ccc3ccccc3[n+]12,i,x,x,x,
COc1ccc2nc(NNC(=O)c3cc(=O)c4ccccc4o3)sc2c1,i,13*,i,i,CHO-K1 Tl ctr=-14;KCNQ1 sel pot=-8;KCNQ2 pot confirm=-24;Kir21 spec=-21
CCCCn1c(N)c(N(CCOC)C(=O)c2sc3cc(F)ccc3c2Cl)c(=O)[nH]c1=O,i,2.3,x,x,
CCCn1c(=N)n(CC(O)c2ccc(C)cc2)c2ccccc21 (stereo not drawn),i,0.93,60%*,i,
N#C/C(=C\c1cccc(O)c1)C(=O)N1CCCCC1,i,x,x,x,
